Bioassay records: PubChem, several laboratories
Compounds with a hit are over-represented: about 3.6% of the library has one in this group of screens.
Mtb hypoxia rep: PubChem AID 1159583; M. tuberculosis hypoxia-regulated fluorescent reporter, fluorescence; 0.1% of 300,000 active; fluorescence inhibition, % (no concentration beside the values); in the data active = fluorescence inhibition mostly above about 23%, no sharp cut-off; inactive = mostly below about 17%
Mtb bLac sens: beta-lactam sensitization of Mtb H37Rv, H37Rv; inhibition, % at 25 µM; AID 434955, 2010; 0.27% of 330,000 active; M. tuberculosis H37Rv growth with meropenem, percent inhibition; call rule not given here;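 also: growth measured after seven days incubation then overnight dye step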
VHR inh abs: VHR1 phosphatase inhibitors, primary screen, biochemical, absorbance, uHTS. 0.52% of 290,000 active. inhibition, % at 13.3 µM. recombinant VHR phosphatase, pNPP absorbance. Dual specificity protein phosphatase 3 (Homo sapiens), P51452; in the data active = inhibition above about 50%
Target sequence (P51452 whole entry, looked up): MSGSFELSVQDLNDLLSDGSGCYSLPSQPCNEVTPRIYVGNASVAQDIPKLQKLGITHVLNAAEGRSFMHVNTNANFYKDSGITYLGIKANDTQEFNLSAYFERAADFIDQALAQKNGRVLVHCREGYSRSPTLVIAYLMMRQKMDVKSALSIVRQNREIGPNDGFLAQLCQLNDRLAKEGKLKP
GDH-TPI inh: GDH-TPI coupling enzyme inhibitors, primary screen, artefact control for M. tuberculosis FBA inhibitor project, biochemical, absorbance, full deck | AID 588335, 2011 | 1.2% of 360,000 active | inhibition, % at 4.8 µM | GDH-TPI coupled enzyme counterscreen, NADH absorbance; in the data active = inhibition above about 30%
FBA Mtb inh: Mtb FBA enzyme inhibitors, primary screen, biochemical, fluorescence, strain H37Rv; 2.3% of 360,000 active; inhibition, % at 1 µM; purified M. tuberculosis FBA, fluorescence read-out; AID 588726, 2011; Fructose-bisphosphate aldolase (Mycobacterium tuberculosis (strain ATCC 25618 / H37Rv)), …; in the data active = inhibition above about 27%
Target sequence (P9WQA3 whole entry, looked up): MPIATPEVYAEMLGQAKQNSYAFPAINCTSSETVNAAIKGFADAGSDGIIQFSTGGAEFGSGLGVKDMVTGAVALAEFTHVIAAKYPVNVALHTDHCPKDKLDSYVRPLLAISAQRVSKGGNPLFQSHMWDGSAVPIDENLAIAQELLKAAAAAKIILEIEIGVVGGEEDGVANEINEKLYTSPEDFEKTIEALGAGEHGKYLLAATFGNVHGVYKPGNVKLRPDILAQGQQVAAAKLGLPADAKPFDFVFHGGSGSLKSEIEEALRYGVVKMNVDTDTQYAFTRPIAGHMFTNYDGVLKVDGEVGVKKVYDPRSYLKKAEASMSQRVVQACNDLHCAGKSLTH
Large screens that a line does not name were inactive.

Cc1nn(Cc2ccccc2)c(C)c1C=NNC(=O)c1cccnc1	none (no result: Mtb bLac sens, VHR inh abs, GDH-TPI inh, FBA Mtb inh)
CCN(CC)c1ccc(C=NCCNS(=O)(=O)c2ccc(C)cc2)cc1	VHR inh abs 57
Cc1c(C=NNC(=O)C2(C)CC2(Cl)Cl)cnn1C (configuration not stated)	none (no result: Mtb bLac sens, VHR inh abs, GDH-TPI inh, FBA Mtb inh)
Cc1ccc(C(=O)NN2C(=O)C3C4C=CC(C4)[C@@H]3C2=O)cc1 (some centres not stated)	none
O=C(NCc1cccnc1)/C(=C\c1ccc(-c2cccc(Cl)c2)o1)S(=O)(=O)c1ccccc1	GDH-TPI inh 41
COc1ccc2c(c1)c(C(=O)NN=Cc1cccs1)c(C)n2C	none (no result: Mtb bLac sens, VHR inh abs, GDH-TPI inh, FBA Mtb inh)
C=CCNC(=O)c1cn(CC)c2cc(N3CCN(C(=O)c4ccco4)CC3)c(F)cc2c1=O	FBA Mtb inh 97.0
Cc1ncoc1C(=O)NC1CC(C)(C)Cc2c1cnn2-c1ccc(F)cc1 (configuration not stated)	VHR inh abs 53
Cc1ccc(S(=O)(=O)N2C(c3cccs3)CC=C(C(=O)O)C2c2ccc(F)cc2)cc1 (configuration not stated)	none (no result: Mtb bLac sens, VHR inh abs, GDH-TPI inh, FBA Mtb inh)
COc1ccc(Cc2nnc(NC(=O)C3CC(=O)N(c4ccccc4)C3)s2)cc1OC (configuration not stated)	VHR inh abs 58.5
O=C(NN=Cc1cc(Br)cs1)c1ccc2c(c1)OCCO2	none (no result: Mtb bLac sens, VHR inh abs, GDH-TPI inh, FBA Mtb inh)
COc1ccccc1N1CCN(C2CCCN(C(=O)CCN3CCCCO3)C2)CC1 (configuration not stated)	VHR inh abs 51.3
Cc1cc(CNC(=O)C2CC2C(NP(=O)(c2ccccc2)c2ccccc2)c2ccccc2)nn1C (configuration not stated)	none (no result: Mtb bLac sens, VHR inh abs, GDH-TPI inh, FBA Mtb inh)
CNC(=S)N1N=C(c2ccccc2)CC1c1ccc(OC)c(OC)c1 (configuration not stated)	none
Cc1cc(C)c2c(N)c(C(=O)NNC(=O)c3ccccc3)sc2n1	none
Cc1ccccc1-c1nnc(NC(=O)c2ccc(N3C(=O)CCC3=O)cc2)s1	GDH-TPI inh 33 (no result: Mtb hypoxia rep)
CC(=O)Nc1nc2c(c3c1c(=O)oc1ccccc13)CCCCC2	none (no result: GDH-TPI inh, FBA Mtb inh)
Cc1cccc(-c2nnc(NC(=O)c3ccc(N4C(=O)CCC4=O)cc3)s2)c1	none
COc1cc(/C=N/n2nnnc2Nc2ccccc2)cc(OC)c1OC	GDH-TPI inh 34 (no result: Mtb hypoxia rep)
O=c1c2c(nc(NCCO)n1CC1CCCCC1)-c1ccccc1CC21CCCC1	FBA Mtb inh 43 (no result: Mtb hypoxia rep)
Cc1cc(OCC(=O)Nc2ccccn2)c2c(C)c(C)c(=O)oc2c1	none
C/C(=N\NC(=O)c1ccc(N/N=C(\C)c2ccc(O)cc2)cc1)c1ccc(O)cc1	GDH-TPI inh 46.1 (no result: Mtb hypoxia rep)
COc1ccc(C(=O)Nc2cnc3ccccn3c2=O)cc1	GDH-TPI inh 49
COC(=O)c1ccc(OC)c(OC2CCCC2)c1	none
Cc1ccc(C(=O)N(CC(=O)NC2CCCCC2)c2ccccc2C)s1	none
Cc1ccc(S(=O)(=O)Nc2ccc(-c3nc4ccc(C)cc4s3)cc2)cc1	FBA Mtb inh 183.4
COc1cc(/C=C(\C#N)c2nc3ccccc3[nH]2)ccc1Oc1ccc([N+](=O)[O-])cn1	GDH-TPI inh 32
CC(=NNC(=O)c1ccccn1)c1ccc(O)cc1	none (no result: Mtb bLac sens, VHR inh abs, GDH-TPI inh, FBA Mtb inh)
CCC(=O)OCC(=O)Nc1cc(C)c(C)cc1[N+](=O)[O-]	VHR inh abs 51
CC(C)CCOC(=O)C1C2C=C[C@]3(CN(Cc4cccs4)C(=O)C13)O2 (some centres not stated)	none (no result: Mtb bLac sens, VHR inh abs, GDH-TPI inh, FBA Mtb inh)
Cc1cccc(NC(=O)COC(=O)c2ccc(C)c(S(=O)(=O)N3CCCCC3)c2)c1	none (no result: VHR inh abs)
Cc1cccc(N(Cc2ccccc2)C(=O)CCl)c1	Mtb hypoxia rep 36 (no result: Mtb bLac sens)
NC(=NOC(=O)C1CCCCC1)c1cccc([N+](=O)[O-])c1	none (no result: Mtb bLac sens, VHR inh abs, GDH-TPI inh, FBA Mtb inh)
O=C(Nc1nccs1)C1CCCN1/C=C/C(=O)C(F)(F)F (configuration not stated)	GDH-TPI inh 35
COc1ccc(C(C(=O)NCC2CCCO2)N(C(=O)CNC(=O)c2ccco2)c2cc(C)ccc2C)cc1OC (configuration not stated)	VHR inh abs 53
CCOC(=O)c1ccc(S(=O)(=O)Nc2ccc(N3CCOCC3)cc2)cc1	none
COc1cc(/C=C(\C#N)c2nc3ccc(C)cc3[nH]2)c([N+](=O)[O-])cc1OC	GDH-TPI inh 33 (no result: Mtb hypoxia rep)
COc1cc2c(cc1OC)C(c1cccc(F)c1)CC(=O)N2 (configuration not stated)	VHR inh abs 51 (no result: Mtb hypoxia rep)
CCC(C)n1c(=N)c(C#N)cc2c(=O)n3ccccc3nc21 (configuration not stated)	none
CC1(C)CC(=O)C2=C(C1)Nc1ccccc1NC2c1cccnc1 (configuration not stated)	GDH-TPI inh 37.3
CCCc1c(O)c2ccccc2n(-c2ccccc2)c1=O	FBA Mtb inh 45 (no result: Mtb hypoxia rep)
CCOC(=O)COc1nc(-c2ccc(Cl)cc2)cc(-c2ccco2)c1C#N	none (no result: Mtb hypoxia rep, Mtb bLac sens)
CC(C)C1NC(=O)c2cc([N+](=O)[O-])cc(I)c2OCCC(C(N)=O)NC(=O)C(CCC(=O)O)NC1=O (configuration not stated)	none (no result: Mtb bLac sens, VHR inh abs, GDH-TPI inh, FBA Mtb inh)
O=C(C(=O)N1CCOCC1)c1cn(Cc2ccc(F)cc2)c2ccccc12	GDH-TPI inh 32.1
